In the library only some 2.4% were active in any assay of this set; here they are far more common.
LT uptake inh – qHTS Assay for Anthrax Lethal Toxin Internalization; 0.67% of 70,000 active; Cells, anthrax lethal toxin internalization, FRET ratio (460/530); AID 912, 2007; Potency, µM (doses to about 40 µM), without a hit: top-dose activity change, negative = inhibition, most hits filed as inhibitors; also: % is scaled to controls: 0 for no effect and ±100 for the full control effect; nearly all actives have a fitted effect of over 50% in size
AmpC inh no det – Promiscuous and Specific Inhibitors of AmpC Beta-Lactamase (assay without detergent); 1.8% of 71,000 active; Potency, µM (highest dose often 28.7 µM), inactives show at the top dose activity change, negative = inhibition; AmpC nitrocefin hydrolysis, absorbance 480 nm, no detergent; also: % of control where 0% means no effect
Target sequence (P00811 whole entry, looked up): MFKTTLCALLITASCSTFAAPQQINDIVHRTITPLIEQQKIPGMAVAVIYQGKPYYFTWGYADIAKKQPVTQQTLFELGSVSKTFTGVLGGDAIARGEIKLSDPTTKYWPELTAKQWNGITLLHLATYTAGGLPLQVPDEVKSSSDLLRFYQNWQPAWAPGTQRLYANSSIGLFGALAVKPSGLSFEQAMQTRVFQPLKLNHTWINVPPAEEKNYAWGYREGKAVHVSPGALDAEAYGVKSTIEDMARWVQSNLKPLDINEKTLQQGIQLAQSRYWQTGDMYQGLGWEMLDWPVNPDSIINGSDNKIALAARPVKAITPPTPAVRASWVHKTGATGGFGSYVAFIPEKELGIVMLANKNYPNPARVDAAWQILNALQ
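AmpC, 20 mM phosphate pH 7.0; 15 min cpd preinc, RT; start with nitrocefin (800 uM stock); A480 kinetic read, 20 s intervals, 4 min. No-enzyme wells = negative control.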
SmPrx2 inh – Schistosoma Mansoni Peroxiredoxins (Prx2) | S. mansoni Prx2 activity coupled to TGR/GSH (TGR is thioredoxin glutathione reductase), NADPH fluorescence loss, qHTS | 0.07% of 65,000 active | Potency, µM | Schistosoma mansoni peroxiredoxin 2 (Prx2)
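Coupled assay in which S. mansoni TGR passes NADPH reducing equivalents via glutathione to Prx2, which reduces H2O2. Compounds were preincubated 15 min at room temperature with 25 nM TGR/50 nM Prx2 mix. Kinetic NADPH fluorescence loss (ex 365/em 450 nm) was monitored.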
AmpC det inh – Promiscuous and Specific Inhibitors of AmpC Beta-Lactamase (assay with detergent); purified AmpC, nitrocefin hydrolysis with detergent; 0.09% of 71,000 active; Potency, µM (titrated, usually from 28.7 µM), for the others: at the top dose activity change, negative = inhibition; P00811; active = well fitted curve in the direction sought with a large enough effect; inconclusive = small, poorly fitted or top-dose-only effect; also: % is scaled to controls: 0 for no effect and ±100 for the full control effect
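E. coli AmpC (5.3 nM) in 20 mM phosphate pH 7.0 with 0.01% Triton X-100, preincubated 15 min RT with compound; nitrocefin (2 uL of 800 uM stock) hydrolysis followed by 480 nm absorbance every 20 s over 4 min.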
The depositor's hits bear a star; [ ] = dose if it differs, or a comment. Unless noted, calls follow the shape of the full dose curve. Potency is read from the fitted curve at half-maximal effect.

For O=C(c1ccncc1)N1CCC2(CC1)CN(Cc1cc(C(F)(F)F)cc(C(F)(F)F)c1)C2 the results were LT uptake inh 12.6µM*, AmpC inh no det -5.5%, SmPrx2 inh >57 and AmpC det inh 22.9%.
For CC1=CC(=O)CC(C)(C)[C@]1(O)/C=C\C(C)=C\C(=O)O the results were LT uptake inh -2.5%[8 µM], AmpC inh no det 4.4%[5.75 µM], SmPrx2 inh >57 and AmpC det inh -1.9%[5.75 µM].
For CCN1CCCC1Cn1c(-c2ccccc2)nc2c(NC3CCCCC3)nc(C)nc21 (stereo not drawn) the results were LT uptake inh -17.4%, AmpC inh no det 114.5% and AmpC det inh 12.4%.
Cc1ccccc1-c1cc(Nc2ccccc2)ncn1 was read as LT uptake inh -6.4%, AmpC inh no det 7.9%, SmPrx2 inh >57 and AmpC det inh 8.1%.
Nc1ccc2cc3ccccc3cc2c1 was read as LT uptake inh inconclusive, AmpC inh no det 2.51µM* and AmpC det inh 12.5%.
N#CC1=C2SCN(c3ccc(F)cc3)CN2C(=O)CC1c1cccc(F)c1 (stereo not drawn) was read as LT uptake inh -17.1%, AmpC inh no det 3.98µM*[single pt active], SmPrx2 inh >57 and AmpC det inh 8.9%.
O=C1c2ccccc2C(Nc2ccc(Cl)cn2)N1c1cccnc1 (stereo not drawn) was read as LT uptake inh -12.1%, AmpC inh no det 3.98µM*[single pt active], SmPrx2 inh >57 and AmpC det inh 12.2%.
`Cc1cc(NS(=O)(=O)c2ccc(NC(=O)Cc3cccs3)cc2)no1` gave LT uptake inh 2.2%, AmpC inh no det 4.8%, SmPrx2 inh >57 and AmpC det inh -2.5%.
CCC(=O)N1CCc2cc(S(=O)(=O)NC(Cc3ccccc3)C(=O)NC3CCCC3)ccc21 (stereo not drawn) was read as LT uptake inh 5.5%, AmpC inh no det 17.8%, SmPrx2 inh >57 and AmpC det inh -3.4%.
Screening CC(C)N(Cc1nc(-c2ccc(Cl)cc2)no1)C(=O)CCC1CCCC1 returned LT uptake inh inconclusive, AmpC inh no det 3.98µM*[single pt active], SmPrx2 inh >57 and AmpC det inh 9.2%.
C/C=C\C1=C(CO)C(=O)[C@@H]2OC2C1=O (stereo partly drawn) was read as LT uptake inh -0.4%[1.6 µM].
For CCn1c2ccccc2c2nnc(SCC(=O)Nc3cc(C)on3)nc21 the results were LT uptake inh 4.6%, AmpC inh no det -10.5%, SmPrx2 inh >57 and AmpC det inh -1.7%.
Screening O=C1c2ccccc2C(Nc2cccnc2)N1Cc1ccccc1Cl (stereo not drawn) returned LT uptake inh -14.6%, AmpC inh no det 3.98µM*[single pt active], SmPrx2 inh >57 and AmpC det inh 12.0%.
Screening COc1cccc(-c2cc(C(=O)NCc3ccc(Cl)cc3)no2)c1 returned LT uptake inh 4.7%, AmpC inh no det 12.6µM*[single pt active] and AmpC det inh 3.0%.
For COc1cccc(C2CC(c3ccc(C)cc3)Nc3nc(N)nn32)c1 (stereo not drawn) the results were LT uptake inh -1.2%, AmpC inh no det 3.98µM*[single pt active], SmPrx2 inh >57 and AmpC det inh 7.4%.
`CC1CCN(c2nnc(N3CCC(C)CC3)c3ccccc23)CC1` gave LT uptake inh -4.7%, AmpC inh no det 3.16µM*[single pt active], SmPrx2 inh >57 and AmpC det inh 11.9%.
N#Cc1cccc(-c2nc(NCc3cccs3)c3ccccc3n2)c1 was read as LT uptake inh inconclusive, AmpC inh no det -19.7%, SmPrx2 inh >57 and AmpC det inh 5.9%.
`CSc1nnc(Cc2cc(=O)[nH]c(=O)[nH]2)n1-c1cccc(C)c1` gave LT uptake inh -5.9%, AmpC inh no det -16.1%, SmPrx2 inh >57 and AmpC det inh 6.6%.
Screening Cc1onc(-c2ccccc2)c1C(=O)Nc1ccc2c(c1)OCO2 returned LT uptake inh -12.6%, AmpC inh no det -6.3% and AmpC det inh 4.1%.
For CC(=O)n1cc(-c2ccncc2)c2ccccc21 the results were LT uptake inh 15.1%, AmpC inh no det 3.16µM*[single pt active], SmPrx2 inh >57 and AmpC det inh 9.7%.
Screening Cc1cc(N2CCOCC2)nc2ccc(Cc3ccc4nc(N5CCOCC5)cc(C)c4c3)cc12 returned LT uptake inh -10.0%[8 µM], AmpC inh no det 53.2%[5.75 µM], SmPrx2 inh >57 and AmpC det inh -3.0%[5.75 µM].
Nc1c(S(=O)(=O)O)cc(Nc2ccc(Nc3nc(Cl)nc(Nc4ccc(S(=O)(=O)O)cc4)n3)c(S(=O)(=O)O)c2)c2c1C(=O)c1ccccc1C2=O was read as LT uptake inh inconclusive, AmpC inh no det -35.0%, SmPrx2 inh >57 and AmpC det inh 12.6µM*.
For O=C(NCCCN1CCOCC1)c1c(O)c2ccccc2[nH]c1=O the results were LT uptake inh 3.1%, AmpC inh no det 23.9%, SmPrx2 inh >57 and AmpC det inh -3.0%.
`CC1(C(=O)NC2CCCCC2)CCC(=O)N1Cc1cccs1` (stereo not drawn) gave LT uptake inh -25.2%, AmpC inh no det 3.98µM*[single pt active], SmPrx2 inh >57 and AmpC det inh 13.3%.
C[C@@](Br)(C(=O)O)[C@H](Br)C(=O)O was read as LT uptake inh inconclusive, AmpC inh no det -4.7%[5.75 µM], SmPrx2 inh >57 and AmpC det inh -1.1%[5.75 µM].
CCOC(=O)c1sc(NC(=O)c2noc3c2CCCC3)c(C(=O)OCC)c1C was read as LT uptake inh -13.0%, AmpC inh no det 3.98µM*[single pt active], SmPrx2 inh >57 and AmpC det inh 12.7%.
`CCC(C)NC(=O)c1ccc(CS(=O)(=O)c2ccc(OC)cc2)o1` (stereo not drawn) gave LT uptake inh -7.4%, AmpC inh no det 3.98µM*[single pt active], SmPrx2 inh >57 and AmpC det inh 12.0%.
Screening O=C1Nc2ccccc2C2(CCN(CCc3ccc(C(F)(F)F)cc3)CC2)O1 returned LT uptake inh 10µM*.
`O=C(NCc1ccco1)c1cc2c(s1)CSC2` gave LT uptake inh -13.1%, AmpC inh no det -24.6% and AmpC det inh 11.7%.
For O=C(O)/C=C\c1ccc[c]([Sb](=[O])([OH])[OH])c1 the results were LT uptake inh -19.2%[8 µM], AmpC inh no det -2.9%[5.75 µM], SmPrx2 inh >57 and AmpC det inh -7.6%[5.75 µM].
`CN1CCN(c2ccc([N+](=O)[O-])c3[nH]o[n+](=O)c23)CC1` gave LT uptake inh inconclusive, AmpC inh no det 6.5%[5.75 µM], SmPrx2 inh >57 and AmpC det inh -6.9%[5.75 µM].

Screening results deposited in PubChem BioAssay by National Center for Advancing Translational Sciences (NCATS).
